GALC G270D up: raises human GALC G270D mutant activity in cells; P54803; 145M-Twi-hGALC-G270D cells (Twitcher mouse brain line with human GALC G270D), HMU-beta-Gal fluorescence, 48 h; Potency, µM (highest dose often 57.5 µM), most hits filed as activators; 45,000 tested, 0.1% active; further: 0% is about no effect; nearly all actives have a fitted effect of over 65% in size
Target sequence (P54803 whole entry G286D): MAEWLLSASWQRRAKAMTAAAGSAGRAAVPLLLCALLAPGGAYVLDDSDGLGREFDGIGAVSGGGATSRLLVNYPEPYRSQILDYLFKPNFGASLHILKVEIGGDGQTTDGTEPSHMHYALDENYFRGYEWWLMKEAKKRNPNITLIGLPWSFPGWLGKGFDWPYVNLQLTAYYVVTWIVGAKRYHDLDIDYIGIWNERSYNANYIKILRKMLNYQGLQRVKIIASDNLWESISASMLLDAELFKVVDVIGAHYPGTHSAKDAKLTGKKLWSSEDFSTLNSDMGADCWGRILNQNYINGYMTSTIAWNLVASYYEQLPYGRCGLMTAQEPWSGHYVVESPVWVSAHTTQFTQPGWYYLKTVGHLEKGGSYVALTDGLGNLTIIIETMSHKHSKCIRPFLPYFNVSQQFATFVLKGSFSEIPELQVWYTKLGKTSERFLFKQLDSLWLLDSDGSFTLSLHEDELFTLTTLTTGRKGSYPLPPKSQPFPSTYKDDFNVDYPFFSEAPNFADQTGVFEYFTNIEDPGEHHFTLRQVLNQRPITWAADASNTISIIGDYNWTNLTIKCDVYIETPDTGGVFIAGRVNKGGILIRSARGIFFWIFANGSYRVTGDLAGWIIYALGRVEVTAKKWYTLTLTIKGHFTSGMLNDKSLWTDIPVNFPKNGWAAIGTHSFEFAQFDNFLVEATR
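Fluorescence readout: HMU-β-gal cleavage by mutant GALC (0.1 mM final, citrate/phosphate pH 5.2 with 1 mg/mL taurocholate), stopped with carbonate/bicarbonate plus Triton X-100. Cells: murine Twitcher 145M-Twi expressing human G270D GALC; qHTS for activators.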
p53null 39C tox: p53 null cell cytotoxicity, nonpermissive temperature | 55,000 tested, 0.97% active | Potency, µM (series often up to 46.1 µM), inactives show at the highest dose activity, negative = cell killing, actives largely listed as cytotoxic | AID 904 | H1299 p53-null (neo) cells, 39C, ATPlite viability, 24 h;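 further: 0% = DMSO only and -100% = full killing by 100 µM tamoxifen; nearly all actives have a fitted effect of over 50% in size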
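Following overnight plating at 37C (600 cells/well), H1299-neo or H1299-p53A138V cells are dosed up to 46 uM. Incubation lasts 24 hr at 39C before ATP detection.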
S16 F2sN tox: cytotoxicity in S16 Pmp22-F2sN Schwann cells; S16 Pmp22-F2sN Schwann cells viability, CellTiter-Glo, 24 h; Potency, µM (top dose mostly 57.5 µM), for the others: at the top dose activity change, negative = cytotoxicity, most hits filed as cytotoxic; 43,000 tested, 0.48% active; further: on the % scale 0 is the no-effect control and ±100 the full control effect; nearly all actives have a fitted effect of over 65% in size
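S16 Pmp22-F2sN Schwann cells (500-1,000/well) in phenol-red-free DMEM with 10% FBS received 23 nL compound by pin tool for 24 h at 37 °C. Viability was then read as CellTiter-Glo luminescence after 15 min at room temperature.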
p53null 32C kill: kills p53 null cells at the permissive temperature; H1299-neo p53 null cells, ATP luminescence, 24 h, 32C; Potency, µM (highest dose often 46.1 µM), for inactives: at the highest dose activity change, negative = cytotoxicity, actives largely listed as cytotoxic; 55,000 tested, 0.62% active;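 further: 0% = DMSO only and -100% = full killing by 100 µM tamoxifen; nearly all actives have a fitted effect of over 55% in size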
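Luminescent ATP readout gave cell viability of p53-null H1299-neo cells after a 24 h compound exposure at the permissive 32C. Titrations ran up to 46 uM, and AC50s were fitted with the standard Hill equation.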
PMP22 txn: PMP22 gene transcription modulation; S16 Pmp22-F2sN Schwann cells (luciferase reporters placed in the Pmp22 gene), FLuc/NLuc coincidence luminescence, 24 h; Potency, µM (titrated, usually from 57.5 µM), inactives show at the top dose activity change, negative = inhibition, usual class: inhibitors; 43,000 tested, 2% active; AID 1508649; active means clear falling dose curves in both reporters; inconclusive means both reporters move, but less clearly or upward; inactive means either reporter flat; the % is the NLuc reporter signal; further: on the % scale 0 is the no-effect control and ±100 the full control effect
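Reporter cells (S16 Pmp22-F2sN, 500–1,000 per well) exposed to compounds for 24 h, 37C, 5% CO2; lysis with FLuc read after 10 min, then Stop&Glo and NLuc read after 10 min.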
pS6 MEF inh: mTORC1 pathway inhibition measured by phospho-rpS6; Tsc2-/- p53-/- MEF, phospho-rpS6 immunofluorescence/PI, 24 h; 44,000 tested, 0.78% active; Potency, µM (top dose mostly 38.3 µM), without a hit: at the top dose activity change, negative = inhibition, actives largely listed as inhibitors;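 further: plate controls were DMSO for no effect and rapamycin for full effect; nearly all actives have a fitted effect of over 50% in size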
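Readout is phospho-S6 Alexa 488 signal normalized to PI per well, reported as % active cells with thresholds set from rapamycin (7.5 nM) and DMSO controls. Cells: Tsc2-/-, p53-/- MEFs, 24 hrs compound at 37 C; PI cell number serves as viability.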
The depositor's hits bear a star; i = inactive; ? = inconclusive; · = not tested or not shown; [ ] = dose if it differs, or a comment. A selection: hits, their analogues and other compounds. The true share with any hit is near 3%. Unless noted, the call rests on the fitted dose curve; in most records, active means well fitted curve in the direction sought with a large enough effect; inconclusive means small, poorly fitted or top-dose-only effect, or another doubt; inactive means no such curve, though single readings can be large; an effect the other way counts as inactive or inconclusive. Potency means the concentration at half of the fitted maximal effect.

SMILES	GALC G270D up	p53null 39C tox	S16 F2sN tox	p53null 32C kill	PMP22 txn	pS6 MEF inh
Cc1ccc2occ(CC(=O)Nc3ccc(S(N)(=O)=O)cc3)c2c1	i	-8%	4%	-6%	5%	-14%
Cc1cc(Nc2cccc(C(F)(F)F)c2)nc2ccc(NC(=O)c3cccc(Cl)c3)cc12	i	13µM*	-20%	-18%	?	?
Cc1ccc(N(C)C(CNS(=O)(=O)c2ccccc2)c2ccccc2)cc1 (stereo not drawn)	i	14µM*	-5%	25%	?	-12%
CSc1ccc(CCNC(=O)CCCn2c(=O)c3cccn3c3ccccc32)cc1	i	13µM*	6%	59%	-11%	?
COc1cccc(N2C(=O)C(CC(=O)Nc3ccc(Cl)cc3)N(Cc3ccc4c(c3)OCO4)C2=O)c1 (stereo not drawn)	i	-9%	?	?	?	-7%
COc1cc(Br)c(C2CC(=O)Nc3cc4c(cc32)OCCO4)cc1OC (stereo not drawn)	i	-13%	-11%	31%	?	-13%
O=C(Nc1ccc2nc(-c3ccco3)[nH]c2c1)c1cccs1	·	10µM*	·	7.1µM*	·	·
CCOC(=O)c1cccc(NC(=O)c2ccc3c(Cl)c4c(nc3c2)CCC4)c1	i	0.4µM*	4%	?	-13%	?
CCOc1ccc(S(=O)(=O)Nc2nc3ccccc3nc2Nc2ccc(OC)cc2)cc1	i	15%	-1%	9%	-10%	6%
COC(=O)c1sccc1S(=O)(=O)N1CCN(c2ccc(Cl)cc2)CC1	i	2%	4%	-12%	2%	-9%
C/C(=N\Nc1nc2ccccc2[nH]1)c1cc2ccccc2o1	·	?	·	10µM*	·	·
CCOc1ccccc1NC(=O)Cn1c(=O)n(CCCC(=O)NCCOC)c(=O)c2cc(OC)c(OC)cc21	i	7%	8%	0%	8%	0%
CC(C)c1ccc(OC(=O)c2cc(-c3ccc4c(c3)OCCO4)on2)cc1	i	32µM*	2%	13µM*	-9%	-4%
Cc1ccc2nc(/C(C#N)=C/c3cccc(Br)c3)[nH]c2c1	i	-25%	?	-21%	?	18µM*
Cc1cccc(CS(=O)(=O)c2ncc(Cl)c(C(=O)NCc3ccccc3)n2)c1	i	?	20µM*	19%	?	18µM*
COC(=O)CN1C(=O)C(C)(C)c2cc(S(=O)(=O)Nc3ccc(Br)cc3F)ccc21	i	-1%	5%	2%	30%	13µM*
O=C(Oc1ccc(Cl)cc1)c1cc(-c2ccc3c(c2)OCCO3)on1	i	-32%	12%	-19%	-1%	-5%
CC(=O)N(Cc1cccnc1)c1nc2ccc(F)cc2s1	i	-17%	-16%	-7%	-16%	0%
Cc1ccc(-c2nnc(Nc3cccc(O)c3)c3ccccc23)cc1S(=O)(=O)N1CCOCC1	i	-1%	11%	37%	0%	0%
Cc1ccc(NC(=O)CN2C=NS(=O)(=O)c3ccccc32)c(C)c1	i	13%	2%	-2%	-6%	-6%
COc1cccc(C(=O)CC2(O)C(=O)N(Cc3ccccc3)c3ccccc32)c1 (stereo not drawn)	i	4%	?	-3%	?	15µM*
CCC1=Nc2cc(C(=O)NC3CCCC3)ccc2Sc2ccc(Br)cc21	i	?	?	21%	10µM*	-26%
CCOC(=O)c1ccccc1NC(=O)C1CCN(c2ncnc3c2nc2n3CCCCC2)CC1	i	2%	1%	-3%	?	-4%
CCN1CCN(c2cc(C)c3cc(NC(=O)c4cccc(Cl)c4)ccc3n2)CC1	i	22µM*	?	-5%	?	12µM*
O=C(CC1(O)C(=O)N(Cc2ccccc2)c2ccc(Br)cc21)c1ccccc1 (stereo not drawn)	i	13µM*	-14%	?	?	?
SMILES	GALC G270D up	p53null 39C tox	S16 F2sN tox	p53null 32C kill	PMP22 txn	pS6 MEF inh
Cc1c(Cl)cccc1NC(=O)CCS(=O)(=O)c1ccc(Br)s1	i	-29%	5%	5%	-20%	16%
O=C(NCc1ccccc1Cl)c1ccc(NC(=O)N2CCSc3ccccc32)cc1	i	-4%	-1%	-3%	?	1%
Cc1ccc(S(=O)(=O)N2CCC(C(=O)Nc3ccc(C)c(Cl)c3)CC2)cc1	i	-9%	1%	8%	6%	-8%
CCOC(=O)c1c(C)[nH]c(CCC(=O)NCCCN2CCN(c3ccc(F)cc3)CC2)c1C	i	-10%	-6%	-10%	?	10%
COc1ccc(Cl)cc1S(=O)(=O)NCc1ccc2c(c1)CCN2C(=O)c1cccc(C)c1	i	?	14µM*	10%	11µM*	?
CCN(CC)c1ccc(C(=O)NCc2ccc3c(c2)CCN3C(=O)c2ccc(F)cc2)cc1	i	17%	?	7%	7.3µM*	-7%
CC(=O)N1CCCc2cc(S(=O)(=O)N3CCC(C(=O)N(Cc4ccccc4)C(C)C)CC3)ccc21	i	12%	-23%	-5%	?	-7%
CCc1ccc(OCC(=O)Nc2ccc3oc(-c4ccc(OC)cc4)nc3c2)cc1	i	-9%	17%	-5%	-10%	13µM*
COc1cccc(OCc2nc3ccccc3n2Cc2ccccc2)c1	i	15%	-3%	41%	-25%	3%
CCc1c(C)sc2c1CCN(Cc1ccccc1F)C2c1ccccc1 (stereo not drawn)	i	23%	8.9µM*	25%	3.4µM*	9%
N#CCSc1nnc(CNc2ccc(F)cc2)o1	·	-3%	·	-4%	·	·
O=C(Nc1ccccc1F)c1nc(S(=O)(=O)Cc2ccccc2F)ncc1Cl	i	?	6.3µM*	-11%	?	1.2µM*
CC(C)OC(=O)CC12CN3CN(C1)CC(CC(=O)OC(C)C)(C3)C2=O	·	9%	·	4%	·	·

Screens from PubChem.
